Bioassay records: PubChem BioAssay, National Center for Advancing Translational Sciences (NCATS)
Pf growth 48h – Primary qHTS for delayed death inhibitors of the malarial parasite plastid, 48 hour incubation; P. falciparum luciferase growth in erythrocytes, 48 h; Potency, µM (series often up to 28.7 µM), for inactives: at the top dose activity change, negative = inhibition, most hits filed as inhibitors; 5.9% of 310,000 active; note: potency is the fitted concentration of half-maximal effect; % is set by controls: 0 for no effect and ±100 for the full control effect
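In quantitative HTS format, infected erythrocytes bearing luciferase-reporter parasites were treated for a single generation at 37 C. Luminescence after adding detection reagent served as the growth measure.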
Pf growth 96h – Primary qHTS for delayed death inhibitors of the malarial parasite plastid, 96 hour incubation | P. falciparum luciferase reporter growth, 96 h | 6.9% of 320,000 active | Potency, µM (doses to about 28.7 µM), without a hit: at the highest dose activity change, negative = inhibition, hits mostly inhibitors; note: potency is the fitted concentration of half-maximal effect; % is set by controls: 0 for no effect and ±100 for the full control effect
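Erythrocytes infected with luciferase-expressing P. falciparum were dispensed at 2% hematocrit and 0.05% parasitemia (final), then incubated with compounds 96 hours at 37 C in 5% CO2. Luminescence after detection reagent addition reported growth.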
AMA1-RON2 inh – qHTS for Inhibitors of AMA1-RON; Towards Development of Antimalarial Drug Lead: Primary Screen | Plasmodium falciparum AMA1 (3D7) - RON2 peptide interaction | AlphaScreen AMA1-biotinylated RON2 peptide binding | Potency, µM (series often up to 58.2 µM), inactives show top-dose activity change, negative = inhibition, usual class: inhibitors | 0.2% of 360,000 active | AID 720542, 2013;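 note: potency is the fitted concentration of half-maximal effect; 0% = vehicle wells and -100% = peptide control; nearly all actives have a fitted effect of over 45% in size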
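AMA1 (3D7) with his tag at 25 nM final met compounds first, then biotinylated RON2 peptide at 25 nM; detection used donor plus acceptor beads, 10 µg/mL apiece, read by AlphaScreen after 30 min at room temperature.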
HCV inhibitor – qHTS Assay for Inhibitors of Hepatitis C Virus (HCV); Huh7.5.1 HCVcc-Cre infection, luciferase reporter, 44 h; Potency, µM (series often up to 41.8 µM), without a hit: top-dose activity change, negative = inhibition, actives largely listed as inhibitors; 3.4% of 340,000 active; AID 651820, 2012; note: potency is the fitted concentration of half-maximal effect; % is set by controls: 0 for no effect and ±100 for the full control effect
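Cells (1,000/well) were plated 4 h before compound, then infected with HCVcc-Cre virus (~0.5 moi). After 44 h further culture, infection was read as luciferase luminescence following a 15 min substrate incubation at room temperature.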
Shiga inhibitor – A qHTS for Small Molecule Inhibitors of Shiga Toxin. inhibition, % at 38.7 µM. 9.2% of 290,000 active. AID 2315, 2010. Vero cells, Shiga toxin protein synthesis inhibition reporter; in the data active = inhibition mostly above about 28%, no sharp cut-off; inactive = mostly below about 43%; note: 0% is about no effect
CHX counter – Cycloheximide Counterscreen for Small Molecule Inhibitors of Shiga Toxin; cell reporter, cycloheximide protein synthesis inhibition counterscreen; max response, %; 12% of 300,000 active; in the data active = max response mostly above about 13%, no sharp cut-off; inactive = mostly below about 14%; note: read at 38.3 µM for the half of the compounds with a filed dose; 0% is about no effect
Active calls of the source: *. In the library only some 21% were active in any assay of this set; here they are far more common. Unless noted, calls come from the whole dose curve; as a rule, active = well fitted curve in the direction sought with a large enough effect; inconclusive = small, poorly fitted or top-dose-only effect, or another doubt; inactive = no such curve, though single readings can be large; an effect the other way counts as inactive or inconclusive.

Screening COCCn1nnnc1C(c1ccc(OC)c(OC)c1)N1CCN(C(=O)c2ccco2)CC1 (configuration not stated) returned Pf growth 48h 8%, Pf growth 96h -9%, AMA1-RON2 inh 10%, HCV inhibitor 8%, Shiga inhibitor -7 and CHX counter -4.
For O=C(N/N=C/c1ccccc1)C(=O)N/N=C/c1ccccc1 the results were Pf growth 48h 15%, Pf growth 96h 2%, AMA1-RON2 inh 84%, HCV inhibitor 15%, Shiga inhibitor 20 and CHX counter -7.
For Cc1n[nH]c(C)c1CCNC(=O)C1CCC(=O)N(CCc2cccc(F)c2)C1 (configuration not stated) the results were Pf growth 48h 24%, Pf growth 96h inconclusive, AMA1-RON2 inh 5%, HCV inhibitor 11%, Shiga inhibitor -2 and CHX counter -2.
Screening CCN(c1ccccc1)S(=O)(=O)c1ccc(C(=O)Nc2ncccc2O)cc1 returned Pf growth 48h inconclusive, Pf growth 96h 5.9µM*, AMA1-RON2 inh 79%, HCV inhibitor -10%, Shiga inhibitor -6 and CHX counter -3.
COc1ccc(N(CC(=O)NCc2ccc(C)cc2)S(=O)(=O)c2c(C)noc2C)cc1 was read as Pf growth 48h inconclusive, Pf growth 96h 2.3µM*, AMA1-RON2 inh 2%, HCV inhibitor 16%, Shiga inhibitor -6 and CHX counter -2.
Screening O=C(Oc1ccccc1)c1ccc2nsnc2c1 returned Pf growth 48h 77%, Pf growth 96h -3%, AMA1-RON2 inh -4%, HCV inhibitor 6%, Shiga inhibitor 75* and CHX counter 53*.
Screening O=C(c1cnn2c1NC(c1ccco1)CC2C(F)(F)F)N1CCN(c2cccc(Cl)c2)CC1 (configuration not stated) returned Pf growth 48h inconclusive, AMA1-RON2 inh -16%, HCV inhibitor 10µM*, Shiga inhibitor 1 and CHX counter 7.
For Cn1ccnc1SCC(=O)c1ccc2ccccc2c1 the results were Pf growth 48h 217%, Pf growth 96h 157%, AMA1-RON2 inh -15%, HCV inhibitor -17%, Shiga inhibitor 88* and CHX counter 39*.
CCOC(=O)c1c(-c2ccccc2)oc2ccc(OCC(O)CN(C)C)cc12 (configuration not stated) was read as Pf growth 48h inconclusive, Pf growth 96h inconclusive, AMA1-RON2 inh -18%, HCV inhibitor 14µM*, Shiga inhibitor -9 and CHX counter -3.
CC(C)CC1NC(=O)N(CC(=O)Nc2cc(F)ccc2F)C1=O (configuration not stated) was read as Pf growth 48h 1%, Pf growth 96h 37%, AMA1-RON2 inh 5% and HCV inhibitor 13%.
Screening CCOc1ccc(S(=O)(=O)N(CC(=O)NN=C2CCN(C)CC2)c2ccc(C)cc2)cc1 returned Pf growth 48h 9%, Pf growth 96h -26%, AMA1-RON2 inh 4%, Shiga inhibitor 10 and CHX counter 7.
For COc1ccccc1CNC(=O)/C=C/c1ccc(S(=O)(=O)NCc2ccco2)cc1 the results were Pf growth 48h inconclusive, Pf growth 96h inconclusive, AMA1-RON2 inh 0%, HCV inhibitor inconclusive, Shiga inhibitor active and CHX counter 20*.
O=C(Nc1nnc([C@@H]2C[C@H](O)[C@@H](CO)O2)s1)c1cccc2ccccc12 was read as AMA1-RON2 inh 10%.
For c1ccc(CCNc2ncnc3sccc23)nc1 the results were Pf growth 48h 124%, Pf growth 96h 239%, AMA1-RON2 inh 45%, HCV inhibitor inconclusive, Shiga inhibitor 73* and CHX counter 35*.
COc1ccc2nc(NC(=O)Cn3cnc4ccccc4c3=O)sc2c1 was read as Pf growth 48h 35%, Pf growth 96h 50%, AMA1-RON2 inh -17%, HCV inhibitor 17%, Shiga inhibitor 39 and CHX counter 14.
For Cc1onc(-c2ccccc2Cl)c1-c1nc(-c2ccncc2)no1 the results were Pf growth 96h 12µM*, AMA1-RON2 inh 0%, HCV inhibitor inconclusive, Shiga inhibitor 6 and CHX counter -3.
Screening CCOCCCNC(=S)NCCc1ccccc1 returned Pf growth 48h 36%, Pf growth 96h inconclusive, AMA1-RON2 inh -9%, HCV inhibitor -4%, Shiga inhibitor 108* and CHX counter 43*.
For Cc1c(C(=O)O)cnc2cc(-c3ccc(Cl)cc3)nn12 the results were Pf growth 48h 61%, Pf growth 96h 10%, AMA1-RON2 inh 2%, HCV inhibitor 15%, Shiga inhibitor 30 and CHX counter 16*.
NS(=O)(=O)c1cccc(C(=O)N2CCCc3ccccc32)c1 was read as AMA1-RON2 inh 19%.
Cc1oc2ccc(O)cc2c1C(=O)c1ccccc1 was read as Pf growth 48h 50%, Pf growth 96h -4%, AMA1-RON2 inh 11%, HCV inhibitor -14%, Shiga inhibitor 45 and CHX counter 15*.
For COc1ccccc1N1CCN(C(C)C(=O)Nc2ccc(S(=O)(=O)N3CCOCC3)cc2)CC1 (configuration not stated) the results were Pf growth 48h 35%, Pf growth 96h inconclusive, AMA1-RON2 inh 14%, HCV inhibitor -10%, Shiga inhibitor 19 and CHX counter 1.
For CCC(Nc1ncnc2ccc(-c3c(C)noc3C)cc12)c1ccccc1 (configuration not stated) the results were Shiga inhibitor 3 and CHX counter 11.
For CC(CC(=O)Nc1ccc(F)cc1)S(=O)(=O)c1ccc2c(c1)NC(=O)CO2 (configuration not stated) the results were Pf growth 48h 2%, Pf growth 96h inconclusive, AMA1-RON2 inh -7%, HCV inhibitor -4%, Shiga inhibitor -8 and CHX counter -2.
Screening Cc1c(NS(=O)(=O)c2ccc3nc(COc4ccccc4Cl)[nH]c3c2)c(=O)n(-c2ccccc2)n1C returned Pf growth 48h inconclusive, Pf growth 96h inconclusive, AMA1-RON2 inh -8%, HCV inhibitor 7%, Shiga inhibitor -1 and CHX counter 12.
`Cc1cccc(CCN=c2c([N+](=O)[O-])nn(-c3ccccc3)n2O)c1` gave Pf growth 48h inconclusive, Pf growth 96h inconclusive, AMA1-RON2 inh -23%, HCV inhibitor inconclusive, Shiga inhibitor 12 and CHX counter 12.
`CCCN(S(=O)(=O)c1ccccc1F)S(=O)(=O)c1ccccc1Br` gave Pf growth 48h -14%, Pf growth 96h 14%, AMA1-RON2 inh 0%, HCV inhibitor 5%, Shiga inhibitor -6 and CHX counter -1.
Screening O=C(CN1C(=O)NC2(CCCCCC2)C1=O)NCc1ccccc1 returned AMA1-RON2 inh -4% and HCV inhibitor 13%.
